# PubChem BioAssay AID1508601 (ICCB-Longwood Screening Facility, Harvard Medical School, 2020)
# Among all 5,700 compounds or so, about 85 (1%) were called active. Cut-off read from the data, not from the text of the source: active = p53-positive nuclei above about 36% (passing the limit was not always enough); inactive = the rest. Many of the other results were omitted from the sample, so actives are more common in it than they were.
# Tests used:
# [1] = nuclear p53 accumulation, HPV+ cells – imaging, p53-positive nuclei imaging, 24 h, 48 h (AID 1508601); conditions: 24/48 h
# [2] = biological target: Cellular tumor antigen p53 (Homo sapiens) (UniProt P04637); experiment: as above; conditions: 24/48 h, stronger effect = higher value
# [3] = measured here: cell number at 24 h, Library stock concentration: 80 uM
# [4] = measured here: cell number at 24 h, Library stock concentration: 400 uM
# [5] = measured here: cell number at 24 h, Library stock concentration: 2 mM
# [6] = measured here: cell number at 24 h, Library stock concentration: 3.33 mM
# [7] = measured here: cell number at 24 h, Library stock concentration: 10 mM
# [8] = measured here: cell number at 48 h, Library stock concentration: 80 uM
# [9] = measured here: cell number at 48 h, Library stock concentration: 400 uM
# [10] = measured here: cell number at 48 h, Library stock concentration: 2 mM
# [11] = measured here: cell number at 48 h, Library stock concentration: 3.33 mM
# [12] = measured here: cell number at 48 h, Library stock concentration: 10 mM
# [13] = Library stock concentration: 80 uM
# [14] = Library stock concentration: 400 uM
# [15] = Library stock concentration: 2 mM
# [16] = Library stock concentration: 3.33 mM
# [17] = Library stock concentration: 10 mM
# [18] = measured here: p53 positive nuclei at 24 h, Library stock concentration: 80 uM
# [19] = measured here: p53 positive nuclei at 24 h, Library stock concentration: 400 uM
# [20] = measured here: p53 positive nuclei at 24 h, Library stock concentration: 2 mM
# [21] = measured here: p53 positive nuclei at 24 h, Library stock concentration: 3.33 mM
# [22] = measured here: p53 positive nuclei at 24 h, Library stock concentration: 10 mM
# [23] = measured here: cell number at 24 h, concentration not given here
# [24] = measured here: cell number at 48 h, concentration not given here
# [25] = measured here: p53 positive nuclei at 24 h, concentration not given here
# Chain of Cellular tumor antigen p53 (Homo sapiens) (P04637 whole entry, looked up): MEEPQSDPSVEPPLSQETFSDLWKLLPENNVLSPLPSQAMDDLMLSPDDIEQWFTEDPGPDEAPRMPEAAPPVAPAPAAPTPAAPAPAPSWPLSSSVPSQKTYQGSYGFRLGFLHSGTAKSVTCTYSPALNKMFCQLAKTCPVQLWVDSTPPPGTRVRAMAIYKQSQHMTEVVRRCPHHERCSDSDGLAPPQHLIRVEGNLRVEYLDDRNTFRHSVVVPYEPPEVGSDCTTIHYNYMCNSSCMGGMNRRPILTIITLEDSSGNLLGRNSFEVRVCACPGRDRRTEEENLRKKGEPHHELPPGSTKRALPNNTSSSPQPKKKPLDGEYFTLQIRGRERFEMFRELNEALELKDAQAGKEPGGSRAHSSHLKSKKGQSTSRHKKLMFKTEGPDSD
smiles,measurement,setting,value
Cn1cc(CNCC2CCN(c3ncc(C(=O)NO)cn3)CC2)c2ccccc21,"nuclei count, normalised",[1]; [3],71%
same,"nuclei count, normalised",[1]; [4],49.1%
same,"nuclei count, normalised",[1]; [5],40.5%
same,"nuclei count, normalised",[1]; [6],36.3%
same,"nuclei count, normalised",[1]; [7],37.2%
same,"nuclei count, normalised",[1]; [8],55.2%
same,"nuclei count, normalised",[1]; [9],24%
same,"nuclei count, normalised",[1]; [10],20.2%
same,"nuclei count, normalised",[1]; [11],20.7%
same,"nuclei count, normalised",[1]; [12],23.5%
same,"p53-positive nuclei, normalised",[2]; [13],20.9% (inactive)
same,"p53-positive nuclei, normalised",[2]; [14],102% (active)
same,"p53-positive nuclei, normalised",[2]; [15],92.2% (active)
same,"p53-positive nuclei, normalised",[2]; [16],111% (active)
same,"p53-positive nuclei, normalised",[2]; [17],108% (active)
same,"p53-positive nuclei, normalised",[2]; [18],43.9%
same,"p53-positive nuclei, normalised",[2]; [19],92.9%
same,"p53-positive nuclei, normalised",[2]; [20],103%
same,"p53-positive nuclei, normalised",[2]; [21],96.9%
same,"p53-positive nuclei, normalised",[2]; [22],120%
CCCCC/C=C\C/C=C\CCCC/C=C\CCCC(=O)O,"nuclei count, normalised",[1]; [23],97.6%
same,"nuclei count, normalised",[1]; [24],96%
same,"p53-positive nuclei, normalised",[2]; concentration not given here,-0.0366% (inactive)
same,"p53-positive nuclei, normalised",[2]; [25],0.0071%
Cc1ccc(B(O)O)cc1,"nuclei count, normalised","[1]; measured here: cell number at 24 h, Library stock concentration: 46 uM",105%
same,"nuclei count, normalised","[1]; measured here: cell number at 24 h, Library stock concentration: 278 uM",101%
same,"nuclei count, normalised","[1]; measured here: cell number at 24 h, Library stock concentration: 1.67 mM",110%
same,"nuclei count, normalised",[1]; [7],110%
same,"nuclei count, normalised","[1]; measured here: cell number at 48 h, Library stock concentration: 46 uM",109%
same,"nuclei count, normalised","[1]; measured here: cell number at 48 h, Library stock concentration: 278 uM",102%
same,"nuclei count, normalised","[1]; measured here: cell number at 48 h, Library stock concentration: 1.67 mM",112%
same,"nuclei count, normalised",[1]; [12],112%
same,"p53-positive nuclei, normalised",[2]; Library stock concentration: 46 uM,-0.0277% (inactive)
same,"p53-positive nuclei, normalised",[2]; Library stock concentration: 278 uM,-0.207% (inactive)
same,"p53-positive nuclei, normalised",[2]; Library stock concentration: 1.67 mM,-0.181% (inactive)
same,"p53-positive nuclei, normalised",[2]; [17],-0.0402% (inactive)
same,"p53-positive nuclei, normalised","[2]; measured here: p53 positive nuclei at 24 h, Library stock concentration: 46 uM",-0.0986%
same,"p53-positive nuclei, normalised","[2]; measured here: p53 positive nuclei at 24 h, Library stock concentration: 278 uM",-0.148%
same,"p53-positive nuclei, normalised","[2]; measured here: p53 positive nuclei at 24 h, Library stock concentration: 1.67 mM",-0.218%
same,"p53-positive nuclei, normalised",[2]; [22],-0.0984%
CCc1cnn2c(NCc3ccc[n+]([O-])c3)cc(N3CCCCC3CCO)nc12 (stereo not drawn),"nuclei count, normalised",[1]; [3],30.2%
same,"nuclei count, normalised",[1]; [4],27.8%
same,"nuclei count, normalised",[1]; [5],24.5%
same,"nuclei count, normalised",[1]; [6],27.3%
same,"nuclei count, normalised",[1]; [7],30.5%
same,"nuclei count, normalised",[1]; [8],20.4%
same,"nuclei count, normalised",[1]; [9],19.3%
same,"nuclei count, normalised",[1]; [10],16.3%
same,"nuclei count, normalised",[1]; [11],18.9%
same,"nuclei count, normalised",[1]; [12],20.6%
same,"p53-positive nuclei, normalised",[2]; [13],51.1% (active)
same,"p53-positive nuclei, normalised",[2]; [14],35% (inactive)
same,"p53-positive nuclei, normalised",[2]; [15],42% (inactive)
same,"p53-positive nuclei, normalised",[2]; [16],36.1% (inactive)
same,"p53-positive nuclei, normalised",[2]; [17],26.7% (inactive)
same,"p53-positive nuclei, normalised",[2]; [18],9.51%
same,"p53-positive nuclei, normalised",[2]; [19],6.74%
same,"p53-positive nuclei, normalised",[2]; [20],7.45%
same,"p53-positive nuclei, normalised",[2]; [21],8.9%
same,"p53-positive nuclei, normalised",[2]; [22],2.01%
COc1ccc(CNc2nc(N3CCCC3CO)ncc2C(=O)NCc2ncccn2)cc1Cl (stereo not drawn),"nuclei count, normalised",[1]; [6],112%
same,"nuclei count, normalised",[1]; [11],104%
same,"p53-positive nuclei, normalised",[2]; [16],-0.102% (inactive)
same,"p53-positive nuclei, normalised",[2]; [21],-0.198%
COc1cccc2c(C)cc(N3CCC[C@H]3CO)nc12,"nuclei count, normalised",[1]; [23],96.3%
same,"nuclei count, normalised",[1]; [24],98.1%
same,"p53-positive nuclei, normalised",[2]; concentration not given here,-0.0398% (inactive)
same,"p53-positive nuclei, normalised",[2]; [25],0.0977%
